# The supplement of paper PMC6555819
# Key:
# Assay in all cases: PBM binding z-score (relative to random genomic background probes); higher = stronger binding; sequences stand for … in GC…GCGATTGACAGCGTAGAATGAAGG
# [1] = test system: PPARg:RXRa DBDmut IVT, anti-RXR (DBD mutation: RXRa K156A/R161A, NR concentration 270 nM, RXRa partner concentration 90 nM)
# Summary of the method: (§1)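 Binding z-scores take random background probes as their reference. They come from custom Agilent 4×180K protein-binding microarrays incubated 1 h with ligand-free nuclear receptor dimers, with antibodies against each partner (one per run) detecting binding. Scanned fluorescence was regression-normalized.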
# [2] = test system: PPARg:RXRa IVT, anti-PPARg (NR concentration 270 nM, RXRa partner concentration 90 nM)
# Summary of the method: as §1
# [3] = test system: PPARg DBDmut:RXRa IVT, anti-PPARg (DBD mutation: PPARg1 K132A/R137A, NR concentration 270 nM, RXRa partner concentration 90 nM)
# Summary of the method: as §1
# [4] = test system: PPARg DBDmut IVT, anti-PPARg (DBD mutation: PPARg1 K132A/R137A, NR concentration 270 nM)
# Summary of the method: as §1
# [5] = test system: PPARg homodimer (NR concentration 180 nM)
# Summary of the method: as §1
# [6] = test system: PXR:RXRa (NR concentration 270 nM, RXRa partner concentration 90 nM)
# Summary of the method: as §1
# [7] = test system: PXR homodimer (NR concentration 270 nM)
# Summary of the method: as §1
# [8] = test system: RARa:RXR (NR concentration 270 nM, RXRa partner concentration 90 nM)
# Summary of the method: as §1
# [9] = test system: RARa homodimer (NR concentration 270 nM)
# Summary of the method: as §1
# [10] = test system: RARb:RXRa (NR concentration 270 nM, RXRa partner concentration 90 nM)
# Summary of the method: as §1
# [11] = test system: RARb homodimer (NR concentration 270 nM)
# Summary of the method: as §1
# [12] = test system: RARg:RXRa (NR concentration 270 nM, RXRa partner concentration 90 nM)
# Summary of the method: as §1
# [13] = test system: RARg homodimer (NR concentration 270 nM)
# Summary of the method: as §1
# [14] = test system: RXRa DBDmut IVT, anti-RXR (DBD mutation: RXRa K156A/R161A, NR concentration 90 nM)
# Summary of the method: as §1
# [15] = test system: RXRa homodimer (NR concentration 180 nM)
# Summary of the method: as §1
# [16] = test system: THRa:RXRa (NR concentration 90 nM, RXRa partner concentration 90 nM)
# Summary of the method: as §1
# [17] = test system: THRa homodimer (NR concentration 90 nM)
# Summary of the method: as §1
# [18] = test system: VDR homodimer (NR concentration 270 nM)
# Summary of the method: as §1
Sequence,PBM binding z-score [1],PBM binding z-score [2],PBM binding z-score [3],PBM binding z-score [4],PBM binding z-score [5],PBM binding z-score [6],PBM binding z-score [7],PBM binding z-score [8],PBM binding z-score [9],PBM binding z-score [10],PBM binding z-score [11],PBM binding z-score [12],PBM binding z-score [13],PBM binding z-score [14],PBM binding z-score [15],PBM binding z-score [16],PBM binding z-score [17],PBM binding z-score [18]
CCGAGTAGGTTATGGGGAATTCAGGCAACGGTGA,3.51,2.6,-0.221,0.307,1.64,0.204,0.469,0.654,0.587,0.784,0.783,0.446,0.494,0.287,0.487,0.724,0.701,0.246
TAGCCTAGGTCATTGGGCCAGTGTAGTACGCATC,2.97,4.15,1.07,-0.249,0.874,1.41,-0.395,2.15,-0.103,3.69,3,3.57,4.14,1.61,2.7,2.94,0.8,1.07
ATCGAAAGGTCGAAGGTGAGAATACCCACCCGAA,0.14,2.32,0.346,0.631,1.03,3.1,0.0633,4.65,0.941,3.83,2.62,4.34,4.24,1.42,5.85,2.23,-0.0436,0.515
GGAACGAGGGCATTCGCGTTGATAGCATGGCGAT,2.08,1.86,-0.525,-0.616,-0.126,0.744,-0.0684,0.449,-0.431,1.71,0.582,0.978,1.21,2.75,0.746,1.08,-0.426,1.79
CCTCGGAGGACAACAGGAGGTCGGAGCTGCCAGA,-0.0819,-0.232,-0.343,-1.52,-0.189,0.00803,-0.239,0.109,0.111,1.55,1.42,1.08,1.36,0.0321,0.223,1.35,0.0235,0.16
ACTCGGAGGACAAAGGTCGGAGCTACGCCAGTGA,-0.0622,1.75,-0.143,-0.29,0.786,1.29,-0.332,1.84,-0.447,2.34,2.12,3.28,1.75,0.784,2.2,1.98,0.0146,0.22
AATACATGGTCATCGTAGGCCAGAGTACGCACAG,0.199,1.21,0.624,0.968,-0.153,0.3,-0.157,0.574,0.339,1.14,0.899,0.696,1.26,-0.177,0.994,1.25,-0.339,0.322
GCTATTAGATGAAAGGGCAACCGAATGATTCTCG,0.363,1.35,0.246,0.212,0.834,0.424,-0.122,0.795,0.15,1.94,1.76,0.991,1.24,0.654,1.17,0.435,-0.425,-0.071
GCTCGGAGGCCAAGGTCAGAGCTTTGTCCGTAGA,0.637,0.382,-1.23,-1.94,1.18,1.64,-0.446,1.82,-1.6,3.45,3.1,2.72,3.69,0.649,1.93,2.64,1.27,0.281
TCTCGGAGGACACGCAGGTCAGAGCTTTCCAGAG,1,0.776,-0.915,-1.54,0.365,1.1,0.213,1.15,-0.493,2.67,2.81,2.47,3.04,0.783,1.05,2.63,1.06,1.2
GCGACTGGGTCAAAGCAGGTTACCATAAGGTTGG,5.8,6.15,0.18,0.407,1.75,3.55,-0.492,3.29,-0.492,3.19,2.76,3.65,3.32,0.713,3.11,4.65,0.279,0.45
ATGGAAAGGTCGACGAGGTGAGTATACACCGTTT,0.338,1.89,0.736,1.01,1.38,2.96,0.609,3.54,0.422,3.73,3.01,4.09,4.05,0.942,4.19,3.7,0.967,0.927
CCTACTGAGCCAAAGGTCATTGATTCCAATGCTC,1.79,3.91,0.27,0.224,5.35,5.49,2.67,5.91,2.36,4.57,4.56,5.34,4.83,2.32,5.76,3.33,1.26,3.3
CCGAGTAGGTTTTGGGGCATTCAGGCAACGGTGA,0.795,0.696,-0.353,-0.0504,0.76,-0.31,-0.0267,0.2,0.947,0.205,0.615,-0.245,-0.424,0.218,-0.246,0.595,0.467,0.218
CCTAGCAGGCCGATCTGGGTCACTCAAGGCTTGA,2.8,4.02,-0.802,-1.18,0.337,0.634,-0.34,1.27,-0.893,1.06,1.59,0.546,0.594,-0.129,0.768,2.97,0.256,-0.162
TCAGACAGGTGAAGGTAACTCAGGTACGCAGTCG,2.78,1.13,0.341,-0.339,0.564,0.641,0.447,0.878,0.775,1.18,1,0.581,0.551,1.37,0.995,1.48,0.516,0.357
TCTCGGAGGATACGAAAGGTCAGAGCTCGACATC,1.32,1.03,-1.04,-0.436,2.71,3.67,0.308,4.51,0.99,3.69,4.38,4.12,3.73,0.587,4.38,2.98,0.363,0.361
CAAACTAGGTCACGGTCAAAGTCGGTTTGTGCCA,8.53,9.26,4.37,3.83,2.22,2.72,-0.218,3.68,0.991,4.81,4.62,4.99,5.89,2.12,3.82,3.94,2.34,1.7
AGAATGAGGTGAAGATCAGGGAAACAGAATACAT,4.13,4.03,1.46,0.73,0.633,0.242,0.183,0.786,0.494,1.32,0.949,1.15,1.09,-0.551,1.05,2.77,1.32,0.103
TCTTGTAGATCAGCAGGCTAAGAAAGCTGGCCAA,1.35,0.0627,-0.91,-0.15,-1.56,-0.333,-0.655,-0.459,-0.665,-0.469,-0.81,-0.564,-0.754,0.38,-0.261,-0.424,-1.21,-0.475
CAAACTAGGTCAAGAGGTGAAAGTCCGCTTCCCG,8.11,8.63,5.95,5.05,5.72,2.72,0.369,4.83,1.4,4.54,4.18,5.62,5.36,1.5,4.52,3.58,1.67,0.973
GATACTGGGTCAAGGCCAGAGTACGCGTATTGAT,6.7,7.44,0.217,1.07,1.49,1.23,-0.00412,1.72,0.506,3.48,2.91,3.4,3.58,-0.138,2.62,2.09,0.289,0.679
GCTAGCAGGCCCTTTGGGTCACTCAATGACGGGC,-0.306,0.697,-0.724,-0.795,-0.401,-0.203,-0.555,0.51,-0.612,0.879,1.29,0.49,0.718,-0.714,0.498,1.67,0.25,-0.37
AATACAGGGTCAGCGTAGGCCAGAGTACGCACAG,1.94,3.32,1.54,1.65,1.81,3.51,0.39,3.85,0.496,4.15,3.36,4.93,4.67,1.69,4.84,3.98,0.9,1.65
CCTGCTAGGTCATGGTCACCTAATCTACAGTATG,5,5.09,0.83,0.207,1.89,1.82,-0.294,2.75,-0.115,3.98,3.43,4.1,4.93,1.77,3.5,3.13,1.78,0.622
CCGACTGGGGCAAAGGTTACCCTACTCAGTACGA,4.37,5.45,-0.494,-0.866,0.732,1.9,-0.0869,3.02,-0.235,2.1,1.96,3.01,1.49,-0.029,3.13,1.72,0.249,0.136
GATACAGGGTCAGCTAGAGGCCTGAGTATGGAAA,1.41,1.85,-0.274,-0.805,1.14,1.73,-0.266,2.75,-0.534,3.74,2.73,4.73,4.64,1.14,4.29,2.49,0.0158,0.311
ATCTCTAGGTAAGACACAGTTCAGTGAAGAACGC,2.01,1.34,1.21,1.33,1.82,1.31,1.06,0.786,1.69,0.924,1.33,0.686,0.694,0.59,0.755,0.849,0.689,1.37
GGAACGAGGGCATTCGAGTTGTTAGCATGGCGAT,3.22,1.99,-0.193,-0.86,-0.473,1.99,0.576,0.173,-0.666,1.81,0.647,0.902,1.17,2.89,0.659,2.06,-0.524,2.43
